# Reference: the supplement of paper PMC4466140
# Assays:
# Experiment in all cases: SPOT peptide array binding signal intensity (averaged, normalized) (arbitrary units (background-subtracted, floor 0; scale differs between SH3 domains)); higher = stronger binding of the SH3 domain to the peptide
# AgAbp1 = target: AgAbp1
# How it was run: (§1)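 Four yeast species supplied the SH3 domains, which were expressed as GST fusions in E. coli BL21(DE3) and purified on glutathione Sepharose. Incubation with cellulose membranes carrying synthetic 15-mer peptides, cysteines exchanged for serines, ran overnight at 4°C at 10 μg/ml in TBS-based blocking buffer. Binding signal is reported as normalized, background-subtracted spot intensity averaged over replicates, in arbitrary units not shared between domains.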
# AgBbc1 = target: AgBbc1
# How it was run: as §1
# AgBem1-D1 = target: AgBem1-D1
# How it was run: as §1
# AgBzz1-D1 = target: AgBzz1-D1
# How it was run: as §1
# AgBzz1-D2 = target: AgBzz1-D2
# How it was run: as §1
# AgCyk3 = target: AgCyk3
# How it was run: as §1
# AgFus1 = target: AgFus1
# How it was run: as §1
# AgHof1 = target: AgHof1
# How it was run: as §1
# AgHse1 = target: AgHse1
# How it was run: as §1
# AgLsb1 = target: AgLsb1
# How it was run: as §1
# AgLsb4 = target: AgLsb4
# How it was run: as §1
# AgMyo5 = target: AgMyo5
# How it was run: as §1
# AgNbp2 = target: AgNbp2
# How it was run: as §1
# AgRvs167 = target: AgRvs167
# How it was run: as §1
# AgSho1 = target: AgSho1
# How it was run: as §1
# AgSla1-D1-D2 = target: AgSla1-D1-D2
# How it was run: as §1
# AgSla1-D3 = target: AgSla1-D3
# How it was run: as §1
# CaAbp1-D1 = target: CaAbp1-D1
# How it was run: as §1
# CaAbp1-D2 = target: CaAbp1-D2
# How it was run: as §1
# CaBbc1 = target: CaBbc1
# How it was run: as §1
# CaBem1-D1 = target: CaBem1-D1
# How it was run: as §1
# CaBzz1-D1 = target: CaBzz1-D1
# How it was run: as §1
# CaBzz1-D2 = target: CaBzz1-D2
# How it was run: as §1
# CaCyk3 = target: CaCyk3
# How it was run: as §1
# CaFus1 = target: CaFus1
# How it was run: as §1
# CaHof1 = target: CaHof1
# How it was run: as §1
# CaHse1 = target: CaHse1
# How it was run: as §1
# CaLsb1 = target: CaLsb1
# How it was run: as §1
# CaLsb4 = target: CaLsb4
# How it was run: as §1
# CaMyo5 = target: CaMyo5
# How it was run: as §1
# CaNbp2 = target: CaNbp2
# How it was run: as §1
# CaRvs167 = target: CaRvs167
# How it was run: as §1
# CaRvs167-3 = target: CaRvs167-3
# How it was run: as §1
# CaSho1 = target: CaSho1
# How it was run: as §1
# CaSla1-D1-D2 = target: CaSla1-D1-D2
# How it was run: as §1
# CaSla1-D3 = target: CaSla1-D3
# How it was run: as §1
# ScAbp1 = target: ScAbp1
# How it was run: as §1
binder,measurement,setting,value
APKREAPKPPANTSP,SPOT peptide array binding signal intensity,AgAbp1,1
same,SPOT peptide array binding signal intensity,AgBbc1,112
same,SPOT peptide array binding signal intensity,AgBem1-D1,34
same,SPOT peptide array binding signal intensity,AgBzz1-D1,178
same,SPOT peptide array binding signal intensity,AgBzz1-D2,2.5
same,SPOT peptide array binding signal intensity,AgCyk3,≤ 0
same,SPOT peptide array binding signal intensity,AgFus1,≤ 0
same,SPOT peptide array binding signal intensity,AgHof1,6
same,SPOT peptide array binding signal intensity,AgHse1,≤ 0
same,SPOT peptide array binding signal intensity,AgLsb1,4.5
same,SPOT peptide array binding signal intensity,AgLsb4,≤ 0
same,SPOT peptide array binding signal intensity,AgMyo5,265
same,SPOT peptide array binding signal intensity,AgNbp2,382
same,SPOT peptide array binding signal intensity,AgRvs167,≤ 0
same,SPOT peptide array binding signal intensity,AgSho1,≤ 0
same,SPOT peptide array binding signal intensity,AgSla1-D1-D2,≤ 0
same,SPOT peptide array binding signal intensity,AgSla1-D3,8
same,SPOT peptide array binding signal intensity,CaAbp1-D1,6
same,SPOT peptide array binding signal intensity,CaAbp1-D2,11
same,SPOT peptide array binding signal intensity,CaBbc1,251
same,SPOT peptide array binding signal intensity,CaBem1-D1,14
same,SPOT peptide array binding signal intensity,CaBzz1-D1,2040
same,SPOT peptide array binding signal intensity,CaBzz1-D2,2090
same,SPOT peptide array binding signal intensity,CaCyk3,≤ 0
same,SPOT peptide array binding signal intensity,CaFus1,18
same,SPOT peptide array binding signal intensity,CaHof1,≤ 0
same,SPOT peptide array binding signal intensity,CaHse1,1.5
same,SPOT peptide array binding signal intensity,CaLsb1,≤ 0
same,SPOT peptide array binding signal intensity,CaLsb4,≤ 0
same,SPOT peptide array binding signal intensity,CaMyo5,1.75
same,SPOT peptide array binding signal intensity,CaNbp2,1520
same,SPOT peptide array binding signal intensity,CaRvs167,0.5
same,SPOT peptide array binding signal intensity,CaRvs167-3,2
same,SPOT peptide array binding signal intensity,CaSho1,≤ 0
same,SPOT peptide array binding signal intensity,CaSla1-D1-D2,106
same,SPOT peptide array binding signal intensity,CaSla1-D3,0.25
same,SPOT peptide array binding signal intensity,ScAbp1,≤ 0
